Screening data (PubChem)
A selection: hits, their analogues and other compounds. The true share with any hit is near 3.5%.
GPR151 activ = human GPR151 activation; PathHunter beta-arrestin GPR151 cells, luminescence; activation, % at 11.2 µM; 650,000 tested, 1% active; in the data active means activation above about 4.9%;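 further: 0% = median of compound wells and 100% = cells with positive control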
MITF primary = inhibitors of human MITF; inhibition, % at 2.6 µM; AlphaScreen MITF homodimerization, bead proximity signal; 650,000 tested, 0.91% active; AID 1259374; O75030; in the data active means inhibition above about 50%;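 further: 0% = vehicle wells with protein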
Target sequence (O75030 whole entry, looked up): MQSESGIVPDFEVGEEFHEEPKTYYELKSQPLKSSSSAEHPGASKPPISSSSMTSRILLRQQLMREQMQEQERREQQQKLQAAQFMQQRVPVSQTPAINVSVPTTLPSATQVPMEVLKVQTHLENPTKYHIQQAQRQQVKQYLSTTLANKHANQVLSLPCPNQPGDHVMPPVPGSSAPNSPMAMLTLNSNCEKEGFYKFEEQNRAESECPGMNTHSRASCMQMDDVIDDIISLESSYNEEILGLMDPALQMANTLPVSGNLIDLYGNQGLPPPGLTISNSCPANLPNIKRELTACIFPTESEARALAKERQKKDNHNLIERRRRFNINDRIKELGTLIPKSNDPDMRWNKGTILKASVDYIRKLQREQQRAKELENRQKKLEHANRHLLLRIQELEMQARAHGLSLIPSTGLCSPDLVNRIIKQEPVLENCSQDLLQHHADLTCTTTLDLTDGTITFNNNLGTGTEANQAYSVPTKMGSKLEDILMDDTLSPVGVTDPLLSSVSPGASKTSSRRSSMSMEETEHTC
FBW7 act = activators of human E3 ligase FBW7. Q969H0. AlphaScreen FBW7–phospho-cyclin E peptide binding, activator screen. normalized activity (activation), % at 26.1 µM. 650,000 tested, 0.13% active. AID 1259310; in the data active means normalized activity above about 1.9%;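 further: purified mutant Fbw7 with reduced substrate affinity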
TEAD-YAP inh = TEAD-YAP interaction inhibition. HEK-TIYL cells, TEAD-Gal4/YAP UAS-luciferase luminescence. inhibition, % at 9.12 µM. 640,000 tested, 1.4% active. AID 1259422; in the data active means inhibition above about 32%;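 further: 0% = median of test compound wells and 100% = reference inhibitor wells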
Numbers without * were called inactive.

SMILES	GPR151 activ	MITF primary	FBW7 act	TEAD-YAP inh
c1cc(CNc2ccc3ncc(-c4ccc5c(c4)OCO5)n3n2)ccn1	0	5	0	50*
CC(C)(C)c1ccc(C(=O)N2CCCCCC2=O)cc1	-1	-7	0	55*
c1ccc(CN2CCC(Nc3ncnc4ccccc34)CC2)cc1	0	-10	0	33*
COc1ccc(CCNc2nc(NC(C)(C)CO)nc(N3CCCC3)n2)cc1OC	-1	15	0	-2
COC(=O)CSc1nnc(-c2ccc(C(C)(C)C)cc2)o1	-1	1	0	66*
CCOc1cc(/C=C2/SC(=S)N(CCCC(=O)O)C2=O)ccc1O	-2	23	0	73*
COC(=O)c1ccccc1NC(=O)CN(c1ccccc1Cl)S(C)(=O)=O	2	5	0	-1
Cc1ccc(-n2nnnc2SCC(=O)NC2CCCC2)c(C)c1	0	2	0	-3
COc1ccc(-c2nc(Nc3ccc(N4CCOCC4)cc3)c3ncn(-c4ccsc4)c3n2)cc1	2	3	0	38*
COC(=O)C1=C(C)NC2=C(C(=O)CC(c3ccc(OC)cc3)C2)C1c1ccncc1 (stereo not given)	1	4	0	-5
COc1cc(NC(=O)c2cccc(-n3cc(NC(=O)Cc4ccccc4C)cn3)c2)cc(OC)c1OC	0	4	0	0
CCN(CC)c1ccc(/C=C(/C#N)C(=O)Nc2ccc(O)cc2)cc1	0	17	0	40*
CC(=O)Oc1cc(OC(C)=O)c2c(=O)c(-c3ccc4c(c3)OCCCO4)coc2c1	-1	3	0	70*
COc1cc(C=O)ccc1OCc1cccc(C(=O)O)c1	5	-4	0	71*
O=C(Nc1nnc(CCS(=O)(=O)c2ccc(Br)cc2)s1)c1ccc(Cl)cc1	0	-8	0	-5
Cc1nc(C)c2c(=O)cc(-c3ccccc3)[nH]c2n1	-1	-2	0	52*
CCOc1ccc(-c2ncccc2O)cc1	0	18	0	-37
CCOc1ccc(N(C(C)C(=O)Nc2cc(C)ccc2OC)S(C)(=O)=O)cc1 (stereo not given)	0	-12	0	47*
COc1ccc(-c2nc(C)c(CCNC(=O)c3c(F)cccc3F)s2)cc1OC	-1	-11	0	-35
O=C(CSc1nnc(SCC(=O)NCc2ccco2)s1)NCc1ccco1	0	7	0	-4
c1ccc2[nH]c(CNc3nc(Nc4ccc(-n5ccnc5)cc4)nc4c3ncn4C3CCCCC3)nc2c1	-2	-9	0	-24
COc1ccc(-c2nc(Nc3ccc(N4CCOCC4)cc3)c3ncn(-c4ccccc4)c3n2)cn1	-2	12	0	34*
CCOc1cc(C2NC(=O)c3c(sc(C)c3C)N2)ccc1OC(=O)c1ccc([N+](=O)[O-])cc1 (stereo not given)	-1	6	0	6
CC(=O)c1c(C)[nH]c(C(=O)CN(C)Cc2c(F)cccc2Cl)c1C	0	6	0	49*
Cc1nnc2sc(-c3ccc(NC(=O)C(C)(C)C)cc3)nn12	-1	1	0	40*
SMILES	GPR151 activ	MITF primary	FBW7 act	TEAD-YAP inh
Cc1ccc(Cc2cnc(NC(=O)COc3ccccc3)s2)cc1	0	14	0	52*
O=C(CCCCC(=O)n1nnc2ccccc21)n1nnc2ccccc21	2	-8	0	-7
CCOc1ccc2[nH]c(=O)c(CN(CCOC)C(=O)Nc3ccc(SC)cc3)cc2c1	-1	2	0	-36
C=CCn1c(C)cn2c3c(=O)n(CC(C)C)c(=O)n(C)c3nc12	1	-7	0	6
CCCNC(=O)CCS(=O)(=O)c1nc(-c2ccc(OC)cc2)cc(C(F)(F)F)n1	0	3	2.1*	10
CC(=O)Nc1ccc(NC(=O)c2cnc(-c3csc4ccccc34)s2)cc1	-3	-3	0	-4
NC(=O)c1ccc(SCC(=O)O)c([N+](=O)[O-])c1	0	-2	0	-8
CC(C)C(=O)Nc1ccc2nn(-c3ccccc3)nc2c1	-1	5	0	46*
Cc1ccc(-n2c(=O)[nH]c3c(C(N)=O)nc(-c4cccc(C)c4)nc32)cc1	0	-3	0	2
CCc1cc2cc3c(cc2nc1SCC(=O)Nc1nc(C)c(C)s1)OCCO3	-1	3	0	5
COc1cccc(C2C=C(c3cccc(Br)c3)Nc3nnnn32)c1 (stereo not given)	-1	7	0	49*
